Data on 6 molecules can be found in PubChem BioAssay.

This test can be described thus: compound effects on multiple myeloma cell viability – MM1S, calcein-AM fluorescence, 48 h, basal, profiling panel (AID 1165). Note: test concentration not given here. The conditions noted are these: higher = more signal.
Consider `COc1ccc([C@H]2C[C@H]3C(Br)=C[C@@H]2C(=O)[C@]32CO2)cc1`, for which the z-score was -2.75.
In the case of `COc1ccc(C(=O)Nc2ccc(CN3C(=O)[C@@]4(O[C@@H](CC(=O)N5CCC[C@H]5CO)[C@H]([Si](C)(C)c5ccc(OC)cc5)[C@H]4C)c4ccccc43)cc2)cc1` it was -2.5; in that of `COCCOC(=O)N1C(=O)[C@@]2(c3cc(C#CC4=CCCCC4)ccc31)[C@H](C(=O)Nc1nc3ccccc3s1)[C@H]1C(=O)O[C@H](c3ccccc3)[C@H](c3ccccc3)N1[C@@H]2c1ccc(OCCO)cc1`, -0.953; in that of `C=CCOC(=O)[C@H]1[C@@H]2C(=O)O[C@@H](c3ccccc3)[C@@H](c3ccccc3)N2[C@@H](c2ccc(OCCOC(=O)[C@H]3C[C@H]4C(=O)N5CCC[C@H]5C(=O)N4[C@H]3c3ccc(O)cc3)cc2)[C@]12C(=O)Nc1ccccc12`, -0.0596.
In the case of `C=C(CCCC)/C(=C/C[C@@H](OC(C)=O)c1ccccc1OCCO)c1cnc2ccccc2c1`, the z-score is -2.72.
With `Cc1ccc(C(C)CC(O)C2C=CC3C(=O)N(c4ccccc4)C(=O)C3N2Nc2ccc([N+](=O)[O-])cc2)o1` (stereo unspecified), the z-score was -0.0308.
